From PubChem BioAssay (Tox21)
Results filed as inconclusive are left out. The source made the active and inactive calls. Calls follow the shape of the full dose curve.

Assay: p53 small molecule agonists, cell-based qHTS assay with human liver microsomes (AID 1963577);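 also: p53 response element beta-lactamase reporter cells with liver microsomes plus NADPH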
Conditions: HCT-116 p53RE-bla with human liver microsomes, ratio, 16 h; series mostly up to 66 µM; activation: at the top concentration
Source text: National Center for Advancing Translational Sciences [NCATS]
Division of Preclinical Innovation [DPI]
U.S. Environmental Protection Agency [EPA]
National Institutes of Environmental Health Sciences [NIEHS]
National Toxicology Program [NTP]
U.S. Food and Drug Administration [FDA]
p53, a tumor suppressor protein, is activated following cellular insult, including DNA damage and other cellular stresses. The activation of p53 regulates cell fate by inducing DNA repair, cell cycle arrest, apoptosis, or cellular senescence. The activation of p53, therefore, is a good indicator of DNA damage and other cellular stresses. […] The activation of the reporter gene under culture conditions can be detected by fluorescence intensity.
Tox21 Assay Protocol Summary:
The p53RE-bla cells were dispensed at 4,000cells/3ul/well in 1536-well black-clear bottom plates. After the assay plates were incubated at 37 C, 5% CO2 incubator for 5 hours, 23 nL of compounds dissolved in DMSO, positive controls or DMSO only was transferred to the assay plate. Following compound addition, 3 uL of human liver microsomes (XenoTech, Kansas City, KS) at final concentration of 0.5 mg/mL and 1uL of Beta-Nicotinamide adenine dinucleotide 2-phosphate (NADPH) at final concentration of 0.5 mg/mL were transferred to the assay plate. The plates were incubated at 37 C for 16 hours. 1 uL of LiveBLAzer detection mixture was added to each well and the plates were incubated at room temperature in the dark for 2 h.
% is scaled to controls: 0 for no effect and ±100 for the full control effect.

SMILES | activation
CC(=O)[C@@]1(O)CC[C@H]2[C@@H]3C[C@H](C)C4=CC(=O)CC[C@]4(C)[C@H]3CC[C@@]21C | -8.47% [at 30.3 µM] (inactive)
CC(COC(C)(C)C)OCCCO (stereo not given) | 2.72% (inactive)
C=CC(=O)OCC(O)COc1ccccc1 (stereo not given) | -2.34% (inactive)
COCCOC(=O)C1=C(C)NC(C)=C(C(=O)OC(C)C)C1c1cccc([N+](=O)[O-])c1 (stereo not given) | -4.65% [at 30.3 µM] (inactive)
CCCCC | 0.126% (inactive)
C=CS(=O)(=O)O | 6% (inactive)
O=C(O)C(=O)Cc1c[nH]c2ccccc12 | -2.45% (inactive)
CCc1ccc(C(=O)C(C)CN2CCCCC2)cc1 (stereo not given) | 3.09% [at 30.3 µM] (inactive)
Clc1ccc2c(c1)CCc1cccnc1C2=C1CCNCC1 | -8.61% [at 30.3 µM] (inactive)
Nc1ccccc1S(=O)(=O)c1ccccc1 | -0.181% (inactive)
CCc1cccc(C)c1 | -1.48% (inactive)
C=C1CC[C@H]2O[C@]2(C)CC[C@@H]2[C@@H]1CC2(C)C | 1.35% (inactive)
CCCCNc1ccc(C(=O)OCCN(C)C)cc1 | 1.15% [at 30.3 µM] (inactive)
CCCCCCCCCCCCCCCCCCO | 1.1% [at 30.3 µM] (inactive)
O=C1C(CCS(=O)c2ccccc2)C(=O)N(c2ccccc2)N1c1ccccc1 (stereo not given) | 0.131% [at 30.3 µM] (inactive)
[O]=[Bi] | -14.4% [at 5.99 µM] (inactive)
CCc1cccc(C)c1N(C(=O)C(=O)O)C(C)COC (stereo not given) | -13% (inactive)
CCCCCCCCCCCBr | 1.63% [at 30.3 µM] (inactive)
C=C1CC[C@H](O)C/C1=C\C=C1/CCC[C@]2(C)[C@@H]([C@H](C)CCCC(C)C)CC[C@@H]12 | -8.64% (inactive)
O=C(COCCOCCOCC(=O)Nc1c(I)cc(I)c(C(=O)O)c1I)Nc1c(I)cc(I)c(C(=O)O)c1I | -0.565% [at 30.3 µM] (inactive)

SMILES | activation
CC(C)CCCC(C)NCCC(C)C (stereo not given) | -3.6% [at 30.3 µM] (inactive)
CCCCCCCCCCCC[N+](C)(C)CC(=O)[O-] | -3.55% (inactive)
CCN1CC(CCN2CCOCC2)C(c2ccccc2)(c2ccccc2)C1=O (stereo not given) | 7.95% [at 30.3 µM] (inactive)
OCC(CO)n1cnc(-c2ccc(F)cc2)c1-c1ccnc(Oc2ccccc2)n1 | -17.9% (inactive)
Nc1ccc(S(=O)(=O)Nc2ccnn2-c2ccccc2)cc1 | 4.03% [at 13.5 µM] (inactive)
CC(C)CCCCCCOC(=O)c1ccc(C(=O)OCCCCCCC(C)C)c(C(=O)OCCCCCCC(C)C)c1 | 0.726% (inactive)
Cc1cccc(C(=O)O)c1[N+](=O)[O-] | 2.94% (inactive)
Cc1ccccc1C#N | 0.725% (inactive)
CCOCC(O)COc1ccc(NC(=O)CC[S+](C)C)cc1 (stereo not given) | 3.51% [at 30.3 µM] (inactive)
CC(C)NCC(O)c1ccc2ccccc2c1 (stereo not given) | -0.482% [at 30.3 µM] (inactive)
CC(=O)O[C@@H]1C(=O)O[C@@H]2[C@H]1OC(=O)[C@@H]2OC(C)=O | 2.78% [at 30.3 µM] (inactive)
C[C@H]1NCc2cc(-c3ccc4c(=O)c(C(=O)O)cn(C5CC5)c4c3OC(F)F)ccc21 | -4.26% [at 13.5 µM] (inactive)
COC(C)(OC)OC | 3.56% (inactive)
CCCCCCCC/C=C\CCCCCCCCOCCO | -2% (inactive)
COc1ncnc(NS(=O)(=O)c2ccc(N)cc2)c1OC | 5.95% [at 30.3 µM] (inactive)
O=C1c2ccccc2C(=O)c2cc(Cl)ccc21 | -0.0412% [at 5.99 µM] (inactive)
OCCCCC(O)CO (stereo not given) | -2.29% (inactive)
NC(=O)C(=O)N/N=C/c1ccc([N+](=O)[O-])o1 | 12.6% [at 30.3 µM] (inactive)
c1cc(N(CC2CO2)CC2CO2)ccc1Cc1ccc(N(CC2CO2)CC2CO2)cc1 (stereo not given) | -5.42% (inactive)
CC(=O)Oc1ccc(C2(c3ccc(OC(C)=O)cc3)C(=O)Nc3ccccc32)cc1 | -1.72% [at 30.3 µM] (inactive)
